This passage reports activation and inhibition results from PubChem BioAssay.

Values without a mark were called inactive. Some of the results follow. Calls of active or inactive are those of the source. Unless noted, no stated cut-off is given here; in the data, active means activation above about 8.9%; inactive means the rest.

The subject of assay [1] is HIV-1 integrase (multimerization). Briefly: HIV-1 IN multimer formation enhancers, counter-screen for LEDGF/p75 integration inhibitor project, biochemical, TR-FRET (AID 1053131). To be noted: TR-FRET HIV-1 integrase multimerization, at 7.7 µM, stronger effect = higher value. A general note: Counterscreens check selectivity or assay interference.
Assay [2] is described as follows: TR-FRET optical interference artefacts, confirmation, artefact control for LEDGF/p75-dependent integration inhibitor project, biochemical, HIV-1 IN multimerization (AID 1053135;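 active means inhibition above the mean over all tested compounds plus 3 SD, which no compound reached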;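 further: 0% = integrase with antibodies and DMSO and 100% = antibodies without integrase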). To be noted: TR-FRET optical interference counterscreen, at 7.7 µM, stronger effect = higher value.
Assay [3] deals with HIV-1 integrase / human LEDGF/p75 complex. In words: inhibitors of HIV-1 IN-LEDGF/p75 DNA integration, confirmation, biochemical, TR-FRET (AID 1053136; in the data active means inhibition above about 14%). Particulars: TR-FRET LEDGF/p75-dependent HIV-1 integration, at 3.7 µM, stronger effect = higher value. On the technique in general: Time-resolved FRET reads energy transfer from a long-lived donor to a nearby acceptor.
The target of assay [4] is Glutathione S-transferase omega-1 (Homo sapiens) (UniProt P78417). In words: GSTO1 inhibitor hit confirmation, counter-screen for RBBP9 inhibitor project, biochemical, fluorescence polarization, triplicate (AID 2176;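 active means inhibition above the primary screen's cutoff, its mean inhibition plus 3 SD, cut at about 35% in these data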;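 further: loss of polarization as inhibitors block binding of rhodamine sulfonate ester activity probe; 0% = GSTO1 with DMSO and 100% = wells lacking GSTO1 enzyme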). Particulars: recombinant GSTO1, probe fluorescence polarization; at 5.96 µM; stronger effect = higher value.
Chain of Glutathione S-transferase omega-1 (Homo sapiens) (P78417 whole entry, looked up): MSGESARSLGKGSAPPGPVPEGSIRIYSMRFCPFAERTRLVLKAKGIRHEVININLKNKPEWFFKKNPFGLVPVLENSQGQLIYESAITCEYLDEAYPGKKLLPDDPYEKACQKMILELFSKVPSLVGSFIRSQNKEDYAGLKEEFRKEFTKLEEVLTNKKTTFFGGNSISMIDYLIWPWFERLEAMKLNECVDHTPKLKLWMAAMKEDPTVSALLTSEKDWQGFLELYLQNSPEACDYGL
The target of assay [5] is Nuclear receptor coactivator 1 (Homo sapiens) (UniProt Q15788). In words: SRC1 coactivator transcriptional activity inhibitors, confirmation, cell-based, luminescence, quadruplicate (AID 588820;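 active means mean inhibition above 46.68%, the untreated control wells mean plus 3 SD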;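 further: 0% = DMSO wells and 100% = gossypol 36 µM treated wells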). To be noted: HEK293 GAL4-SRC1 luciferase reporter, at 3.6 µM, stronger effect = higher value. On the technique in general: A reporter such as luciferase makes a cellular process visible.
Chain of Nuclear receptor coactivator 1 (Homo sapiens) (Q15788 whole entry, looked up, the tested form may be a part): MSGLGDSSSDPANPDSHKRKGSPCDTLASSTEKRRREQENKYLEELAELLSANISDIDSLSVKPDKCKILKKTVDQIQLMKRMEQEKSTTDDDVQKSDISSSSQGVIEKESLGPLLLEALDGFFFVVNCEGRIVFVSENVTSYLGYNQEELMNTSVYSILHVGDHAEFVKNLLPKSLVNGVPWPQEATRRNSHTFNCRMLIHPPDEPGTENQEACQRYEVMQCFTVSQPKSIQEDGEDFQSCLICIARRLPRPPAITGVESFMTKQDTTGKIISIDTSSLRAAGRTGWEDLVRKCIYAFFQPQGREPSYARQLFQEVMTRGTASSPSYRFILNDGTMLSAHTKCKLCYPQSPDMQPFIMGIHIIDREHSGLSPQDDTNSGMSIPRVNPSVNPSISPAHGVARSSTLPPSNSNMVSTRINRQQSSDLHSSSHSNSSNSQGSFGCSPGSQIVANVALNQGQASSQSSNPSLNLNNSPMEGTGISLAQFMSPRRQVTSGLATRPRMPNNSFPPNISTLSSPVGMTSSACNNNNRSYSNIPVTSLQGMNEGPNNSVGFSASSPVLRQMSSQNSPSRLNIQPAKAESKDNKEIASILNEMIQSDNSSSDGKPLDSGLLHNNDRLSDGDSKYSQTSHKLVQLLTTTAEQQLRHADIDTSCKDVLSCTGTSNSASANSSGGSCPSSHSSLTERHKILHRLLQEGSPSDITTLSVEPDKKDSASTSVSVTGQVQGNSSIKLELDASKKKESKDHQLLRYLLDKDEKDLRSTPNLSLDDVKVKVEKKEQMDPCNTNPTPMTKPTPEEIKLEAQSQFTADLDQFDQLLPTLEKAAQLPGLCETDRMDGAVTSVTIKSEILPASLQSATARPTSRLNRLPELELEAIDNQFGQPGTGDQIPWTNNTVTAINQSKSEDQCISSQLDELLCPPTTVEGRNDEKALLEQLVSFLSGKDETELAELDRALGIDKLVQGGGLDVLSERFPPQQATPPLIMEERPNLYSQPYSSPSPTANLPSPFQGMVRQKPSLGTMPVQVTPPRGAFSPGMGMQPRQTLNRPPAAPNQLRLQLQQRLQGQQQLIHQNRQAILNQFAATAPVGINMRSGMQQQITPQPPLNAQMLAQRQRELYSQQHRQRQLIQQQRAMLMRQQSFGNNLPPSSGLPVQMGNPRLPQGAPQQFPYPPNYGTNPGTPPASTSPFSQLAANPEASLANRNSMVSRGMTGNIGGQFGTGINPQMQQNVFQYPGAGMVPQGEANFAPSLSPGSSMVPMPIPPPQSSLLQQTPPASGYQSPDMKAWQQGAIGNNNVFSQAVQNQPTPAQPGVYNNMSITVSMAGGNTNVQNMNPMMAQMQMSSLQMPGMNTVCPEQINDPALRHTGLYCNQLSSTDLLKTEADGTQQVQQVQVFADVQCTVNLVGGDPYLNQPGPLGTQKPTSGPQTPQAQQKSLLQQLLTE
A short description of assay [6]: VP16 transactivation inhibitors, counter-screen for SRC1 inhibitor project, cell-based, luminescence, high throughput (AID 588824; in the data active means inhibition above about 25%). To be noted: cell-based VP16 transactivation luciferase luminescence; at 3.6 µM; stronger effect = higher value.
Assay [7] deals with Fam108b (Abhd17b) serine hydrolase [Mus musculus]. Briefly: mouse Fam108b serine hydrolase inhibitors, confirmation, counter-screen for RBBP9 inhibitor project, biochemical, fluorescence polarization, triplicate (AID 1978;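 active means inhibition above a limit from the primary screen, the mean over all compounds plus 3 SD, cut at about 19% in these data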;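 further: 0% = median of active Fam108b wells and 100% = catalytically dead S170A mutant; inhibitors free the probe so polarization falls as inhibition rises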). Particulars: recombinant Fam108b, FP-Rh probe fluorescence polarization; at 9.51 µM; stronger effect = higher value.
Assay [8] addresses Protein-arginine deiminase type-4 (Homo sapiens) (UniProt Q9UM07). Briefly: human PAD4 inhibitors, confirmation, biochemical, fluorescence polarization (AID 488796;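 active means mean inhibition across replicates above the hit cutoff set by the earlier primary screen, cut at about 15% in these data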;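 further: inhibitors block active-site labeling by the probe so polarization falls; 0% = PAD4 with probe and DMSO and 100% = probe without PAD4 enzyme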). To be noted: recombinant PAD4, RCA probe fluorescence polarization; at 6.36 µM; stronger effect = higher value.
In assay [9] the target is Oxysterols receptor LXR-beta (Homo sapiens) (UniProt P55055). In words: LXR agonists, Gal4 luciferase reporter, confirmation, counter-screen for hcDAF-12 agonist project, cell-based, luminescence, HEK293, H. contortus campaign (AID 743027;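 active means mean percent activation of the reporter above a cutoff set as the average over tested compounds plus their standard deviation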). Particulars: HEK293 Gal4-LXR tk-luc reporter, 24 h, at 6.8 µM, stronger effect = higher value, normalized: DMSO 0%, positive control 100%.
Chain of Oxysterols receptor LXR-beta (Homo sapiens) (P55055 whole entry, looked up, the tested form may be a part): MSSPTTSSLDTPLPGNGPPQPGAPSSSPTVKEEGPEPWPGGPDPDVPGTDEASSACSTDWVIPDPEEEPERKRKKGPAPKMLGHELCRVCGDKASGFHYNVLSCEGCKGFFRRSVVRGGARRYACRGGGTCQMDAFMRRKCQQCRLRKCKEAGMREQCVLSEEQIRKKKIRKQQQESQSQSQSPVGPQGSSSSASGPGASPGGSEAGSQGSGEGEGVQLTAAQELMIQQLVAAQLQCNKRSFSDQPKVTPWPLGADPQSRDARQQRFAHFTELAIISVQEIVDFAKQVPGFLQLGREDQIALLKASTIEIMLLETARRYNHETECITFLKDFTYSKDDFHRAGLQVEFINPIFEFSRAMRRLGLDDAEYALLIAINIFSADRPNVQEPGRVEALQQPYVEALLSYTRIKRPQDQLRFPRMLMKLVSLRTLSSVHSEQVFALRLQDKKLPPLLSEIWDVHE
For assay [10], the system named is Nuclear hormone receptor DAF-12 (Haemonchus contortus). Briefly: H. contortus DAF-12 receptor agonists, confirmation, cell-based, luminescence, HEK293, lit1-tk-luc, triplicate (AID 743032;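 active means mean activation across triplicate tests above the threshold derived from the earlier primary screen, cut at about 5.5% in these data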;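 further: 0% = DMSO only wells and 100% = 3 µM Δ7-dafachronic acid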). Particulars: HEK293 hcDAF-12 lit1-tk-luc reporter, at 6.8 µM, stronger effect = higher value, % of Δ7-dafachronic acid response.
The target in assay [11] is Bcl-2-like protein 1 (Homo sapiens) (UniProt Q07817). Briefly: Bcl-xL inhibitors blocking Bim BH3 binding, confirmation, counter-screen for MCL1 inhibitor project, biochemical, fluorescence polarization (AID 2166;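 active means inhibition above a cutoff equal to the mean inhibition of all tested compounds plus 3 SD, cut at about 30% in these data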). Particulars: GST-Bcl-xL / FITC-Bim BH3 peptide FP binding; at 10.9 µM; stronger effect = higher value.
Chain of Bcl-2-like protein 1 (Homo sapiens) (Q07817 whole entry, looked up): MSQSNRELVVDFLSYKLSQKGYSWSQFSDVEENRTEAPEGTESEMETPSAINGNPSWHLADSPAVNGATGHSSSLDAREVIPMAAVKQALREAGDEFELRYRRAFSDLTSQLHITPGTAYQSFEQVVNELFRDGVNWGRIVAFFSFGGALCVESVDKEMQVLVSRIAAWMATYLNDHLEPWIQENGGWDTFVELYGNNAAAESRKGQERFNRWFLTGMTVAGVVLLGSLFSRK
Assay [12] concerns the target Induced myeloid leukemia cell differentiation protein Mcl-1 (Homo sapiens) (UniProt Q07820). Briefly: inhibitors of MCL1 binding to BIM-BH3, confirmation, biochemical, fluorescence polarization, triplicate (AID 2168;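 active means inhibition above the average of all tested compounds plus 3 SD, cut at about 40% in these data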;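 further: 0% = DMSO wells and 100% = unlabeled Bim-BH3 control peptide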). Particulars: GST-MCL1 / FITC-Bim-BH3 fluorescence polarization; at 10.9 µM; stronger effect = higher value.
Assay [13] concerns the target Platelet-activating factor acetylhydrolase (Homo sapiens) (UniProt Q13093). In words: pPAFAH (PLA2G7) enzyme inhibitors, confirmation, biochemical, fluorescence polarization, human (AID 463230;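 active means mean inhibition of the triplicate above the hit cutoff set for the earlier primary screen, cut at about 25% in these data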;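 further: 0% = enzyme with DMSO and 100% = wells lacking pPAFAH enzyme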). To be noted: recombinant pPAFAH, FP-Rh probe fluorescence polarization; at 3.39 µM; stronger effect = higher value.
Assay [14] can be described thus: KLF5 expression inhibitors, confirmation, DLD-1 cells, luminescence (AID 1834;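 active means inhibition above a set limit taken from the earlier primary screen, cut at about 63% in these data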;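 further: 0% = DMSO wells and 100% = LY294002 at 200 µM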). Particulars: DLD-1 KLF5 promoter firefly luciferase reporter, at 4 µM, stronger effect = higher value.
Assay [15] can be described thus: cytotoxicity in rat IEC-6 cells, cytotoxicity control for KLF5 inhibitor project, cell-based, luminescence, triplicate (AID 1905; in the data active means inhibition above about 23%;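 further: cells exposed to compounds for 48 hours before viability read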). Particulars: IEC-6 rat intestinal cells, viability luminescence; at 4 µM; stronger effect = higher value.
A short description of assay [16]: growth loss of phage-infected E. coli expressing H. pylori AddAB, confirmation, AddAB inhibitor project, absorbance, E. coli V3065, T4 phage, triplicate (AID 488942;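 active means mean inhibition above a set limit taken from the earlier primary screen, cut at about 13% in these data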;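 further: higher means less bacterial growth since AddAB block lets phage replicate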). Particulars: OD, at 11.9 µM, stronger effect = higher value, T4 phage with gene 2 nonsense mutations.
Assay [17] is described as follows: growth loss of RecBCD+ E. coli with mutant T4 phage, counter-screen for AddAB inhibitor project, absorbance, V66 E. coli (AID 488955;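 active means mean inhibition above the mean of solvent-only control wells plus 3 SD, cut at about 4% in these data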;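 further: optical density read after an 18 h incubation at 37 °C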). To be noted: OD growth, at 11.9 µM, stronger effect = higher value.
A short description of assay [18]: bacterial viability inhibition counter-screen, confirmation, counter-screen for AddAB inhibitor project, absorbance (AID 488956; in the data active means inhibition above about 25%). To be noted: absorbance (AddAB counterscreen), at 11.9 µM, stronger effect = higher value.
Assay [19] can be described thus: growth loss of phage-infected RecBCD+ E. coli, confirmation, RecBCD inhibitor project, absorbance, E. coli V66, T4 gene 2 phage (AID 651982;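 active means mean inhibition over triplicates exceeding the hit threshold derived in the original primary screen, cut at about 11% in these data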). Particulars: E. coli V66 + T4 2- phage, growth OD; at 11.9 µM; stronger effect = higher value.
Assay [20] is described as follows: E. coli viability inhibition, counter-screen for RecBCD inhibitor project, absorbance, high throughput (AID 651983; in the data active means inhibition above about 20%;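 further: E. coli strain V66 grown with compound alone and no phage infection; 0% = bacteria with DMSO vehicle only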). To be noted: absorbance (OD) growth, at 11.9 µM, stronger effect = higher value.
Assay [21] is described as follows: growth loss of phage-infected AddAB-carrying E. coli, confirmation, counter-screen for RecBCD inhibitor project, absorbance, E. coli V3065, T4 phage (AID 651984;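 active means mean inhibition above the solvent-only control wells' mean plus 3 SD, cut at about 22% in these data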;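 further: higher means less bacterial growth from phage killing when AddAB is blocked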). Particulars: E. coli expressing H. pylori AddAB + T4 phage, OD growth; at 11.9 µM; stronger effect = higher value; gene 2 mutant T4, recBCD-deleted host.
A short description of assay [22]: compounds interfering with TAMRA-BSA probe, counter-screen for TCR-CD3 interaction inhibitor project, biochemical, fluorescence, TAMRA-labeled BSA (AID 652035; in the data active means inhibition above about 23%;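 further: 0% = buffer low control and 100% = reference high control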). To be noted: TAMRA-labeled BSA probe fluorescence counterscreen; at 9.4 µM; stronger effect = higher value.
The subject of assay [23] is T-cell receptor (TCR)-CD3 interaction, human. In words: TCR-CD3 interaction inhibitors, retest, confirmation, biochemical, fluorescence, TAMRA-labeled TCR probe (AID 652036; in the data active means inhibition above about 19%). Particulars: TAMRA-labeled TCR probe fluorescence binding assay; at 9.4 µM; stronger effect = higher value.
Assay [24] deals with (Lyso)-N-acylphosphatidylethanolamine lipase (Mus musculus) (UniProt Q8VD66). Briefly: ABHD4 inhibitors, retest, confirmation, biochemical, fluorescence polarization, mouse (AID 720658;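 active means mean inhibition across replicates above the hit cutoff set in the primary screen, cut at about 30% in these data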;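 further: 0% = wild-type ABHD4 with DMSO and 100% = catalytically dead S159A mutant with DMSO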). Particulars: purified mABHD4, FP-Rh probe fluorescence polarization; at 8.92 µM; stronger effect = higher value.
Chain of (Lyso)-N-acylphosphatidylethanolamine lipase (Mus musculus) (Q8VD66 whole entry, looked up): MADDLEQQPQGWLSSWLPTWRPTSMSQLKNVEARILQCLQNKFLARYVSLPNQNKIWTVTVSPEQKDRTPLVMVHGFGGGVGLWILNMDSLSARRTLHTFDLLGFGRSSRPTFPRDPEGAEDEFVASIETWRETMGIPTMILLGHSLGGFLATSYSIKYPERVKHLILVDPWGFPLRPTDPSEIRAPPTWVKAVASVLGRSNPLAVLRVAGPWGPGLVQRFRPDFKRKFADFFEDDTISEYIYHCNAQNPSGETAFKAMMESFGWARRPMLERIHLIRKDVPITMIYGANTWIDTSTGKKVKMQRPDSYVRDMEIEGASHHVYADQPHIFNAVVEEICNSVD
The target in assay [25] is Serine protease HTRA1 (Homo sapiens) (UniProt Q92743). In words: HTRA1 protease inhibitors, retest, confirmation, biochemical, fluorescence polarization (AID 540248;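 active means mean inhibition over three repeats above a set limit taken from the earlier primary screen, cut at about 37% in these data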;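 further: 0% = HTRA1 with DMSO and 100% = wells lacking HTRA1; inhibitors block probe binding so polarization drops and inhibition rises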). To be noted: recombinant HTRA1, FP-rhodamine activity-based probe, at 5.96 µM, stronger effect = higher value.

By inhibition is commonly meant the drop in the measured response relative to a control, in per cent.

Chain of Platelet-activating factor acetylhydrolase (Homo sapiens) (Q13093 whole entry, looked up): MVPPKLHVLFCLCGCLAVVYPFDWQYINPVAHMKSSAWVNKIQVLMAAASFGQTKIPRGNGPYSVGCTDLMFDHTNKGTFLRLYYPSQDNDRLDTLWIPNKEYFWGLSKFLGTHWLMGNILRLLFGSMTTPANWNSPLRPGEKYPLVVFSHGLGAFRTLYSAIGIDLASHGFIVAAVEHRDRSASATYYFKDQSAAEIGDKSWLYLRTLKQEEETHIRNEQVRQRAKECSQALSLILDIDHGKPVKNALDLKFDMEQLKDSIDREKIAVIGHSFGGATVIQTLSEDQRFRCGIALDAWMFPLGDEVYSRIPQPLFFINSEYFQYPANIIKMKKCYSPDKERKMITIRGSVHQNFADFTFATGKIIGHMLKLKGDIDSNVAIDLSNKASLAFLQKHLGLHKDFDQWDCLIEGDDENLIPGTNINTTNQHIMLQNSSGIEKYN
Chain of Protein-arginine deiminase type-4 (Homo sapiens) (Q9UM07 whole entry, looked up, the tested form may be a part): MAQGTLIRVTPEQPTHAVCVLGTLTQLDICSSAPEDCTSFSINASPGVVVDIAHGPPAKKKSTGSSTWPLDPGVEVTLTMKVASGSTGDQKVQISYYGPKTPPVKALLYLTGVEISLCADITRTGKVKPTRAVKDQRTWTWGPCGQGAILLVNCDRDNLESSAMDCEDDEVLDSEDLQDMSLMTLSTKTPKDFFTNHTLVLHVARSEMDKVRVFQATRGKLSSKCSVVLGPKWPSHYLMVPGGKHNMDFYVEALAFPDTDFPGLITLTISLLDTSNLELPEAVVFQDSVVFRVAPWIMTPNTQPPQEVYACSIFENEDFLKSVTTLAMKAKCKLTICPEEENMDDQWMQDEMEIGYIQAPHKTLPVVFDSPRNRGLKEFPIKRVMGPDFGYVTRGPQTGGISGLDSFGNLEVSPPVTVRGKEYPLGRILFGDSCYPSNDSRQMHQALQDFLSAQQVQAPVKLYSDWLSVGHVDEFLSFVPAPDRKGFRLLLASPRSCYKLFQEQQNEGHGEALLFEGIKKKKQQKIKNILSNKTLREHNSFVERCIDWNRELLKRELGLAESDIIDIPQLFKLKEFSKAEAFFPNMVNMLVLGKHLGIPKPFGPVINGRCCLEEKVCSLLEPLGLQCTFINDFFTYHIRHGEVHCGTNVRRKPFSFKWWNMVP
Chain of Induced myeloid leukemia cell differentiation protein Mcl-1 (Homo sapiens) (Q07820 whole entry, looked up): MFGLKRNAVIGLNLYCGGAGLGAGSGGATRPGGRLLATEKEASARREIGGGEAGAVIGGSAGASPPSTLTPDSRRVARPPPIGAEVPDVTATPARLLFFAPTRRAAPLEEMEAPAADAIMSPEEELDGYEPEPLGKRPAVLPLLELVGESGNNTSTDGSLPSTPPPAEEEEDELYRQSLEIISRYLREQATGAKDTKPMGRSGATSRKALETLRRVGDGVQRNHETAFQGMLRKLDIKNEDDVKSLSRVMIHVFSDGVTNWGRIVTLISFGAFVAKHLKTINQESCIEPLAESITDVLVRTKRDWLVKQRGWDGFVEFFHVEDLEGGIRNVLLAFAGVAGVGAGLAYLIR

On to `O=C(c1cccc(C(F)(F)F)c1)N1CC[C@H]2[C@H](CCCN2Cc2cc(F)cc(F)c2)C1`, for which the activation in assay [1] was 0.05%. Besides, the figures for the inhibition in assay [2] and in [3] were -0.14% and -8.63%, respectively.

Regarding `Cc1oc2c(c1C(=O)N1CCOCC1)C(=O)c1ccccc1C2=O`, the inhibition in assay [4] is 29.9%; in assay [5], -13.7%; in assay [6], 6.29%; in assay [2] it was 11.3%; in assay [3] it was 20.2% (active). Besides, the activation in [1] is -2.24%.

Take `CCOC(=O)c1c(C)oc2cc(Sc3ccccc3)c(O)c(O)c12`: the inhibition in assay [4] was 5.29%; in assay [2] it was -2.84%; in assay [3], -5.02%. Moreover, the activation in assay [1] is 0.78%.

With `COc1ccccc1C1C(C#N)=C(N)Oc2c1c(-c1ccccc1)nn2-c1ccccc1` (centres undefined), the inhibition in [7] is -8.81%; in assay [4], 12.6%; in assay [8], 2.3%; in assay [2], -4.34%; in assay [3], 1.22%. Moreover, the activation in assay [1] is 0.86%.

For the compound `CCOc1cccc(=O)c2c(C)n(CC3CCCO3)c(C)c12` (centres undefined), in assay [1], the activation is 2.93%. Further, the figures for the inhibition in assay [2] and in assay [3] were -10.4% and 4.91%, respectively.

As for `CN(CC(=O)Nc1ccc(S(=O)(=O)N2CCCC2)cc1)Cc1ccc(Cl)c(Cl)c1`, in assay [1], the activation was 3.77%. Besides, the inhibition in assay [2] was -13.1%; in assay [3], 5.4%.

For the compound `c1ccc(C2=Nc3cccc4cccc(c34)N2)cc1`, the inhibition in assay [7] was 6.39%; in [2], -16.1%; in assay [3], 8.24%. The activation in assay [9] was -0.31%; in assay [10], 3.48%; in [1], 4.54%.

With `C=CCn1c(=S)[nH]c2scc(-c3ccco3)c2c1=O`, the inhibition in assay [7] is 78.1% (active); in assay [11], 23.3%; in assay [12] it was 37.9%; in [13] it was 14.1%; in assay [2], -24.4%; in assay [3] it was 75.9% (active). The activation in assay [1] was 4.85%.

Consider `Oc1cccc(/C=N/Nc2ccc(Cl)nn2)c1O`, for which the inhibition is 93.5% (active) in assay [14]; 0.35% in assay [15]; 7.85% in [4]; 29.2% (active) in assay [13]; 42.9% (active) in assay [16]; 15.7% (active) in [17]. In addition, the inhibition in assay [18] is 20.9%; in assay [19], 7.26%; in assay [20], 9.97%; in assay [21], 26% (active); in assay [2], -36.1%; in assay [3], 10.1%. The activation in [1] was 10.1% (active).

Take `CN(C(=O)COC(=O)c1cc(-c2ccco2)nc2ccccc12)C1CCS(=O)(=O)C1` (centres undefined): the inhibition was 34.6% (active) in [11]; 95.6% (active) in [12]; 38.5% (active) in [4]; 3.94% in [22]; 28.1% (active) in assay [23]; -121% in assay [2]. Further, the inhibition in assay [3] is 53.3% (active). The activation in assay [1] was 24.1% (active).

With `NC1=NN(c2cccc(C(=O)O)c2)C(=O)C1`, the activation in assay [1] is 12.3% (active). For the same compound, the figures for the inhibition in [2] and in [3] were -62% and -2.77%, respectively.

Regarding `CCn1nc(C)c(CN2CCN(Cc3ccc(OC)c(C)c3C)C(CCO)C2)c1C` (centres undefined), in [1], the activation was -0.07%. For the same compound, the inhibition was 0.39% in [2] and -3.09% in [3].

Turning to `CN(C)[C@@H]1C(=O)C(C(N)=O)=C(O)[C@@]2(O)C(=O)C3=C(O)c4c(O)ccc(Cl)c4[C@@H](O)[C@H]3C[C@@H]12`, the inhibition is 24.2% in assay [4]; -0.22% in [13]; 102% (active) in assay [16]; 100% (active) in assay [17]; 101% (active) in assay [18]; 102% (active) in assay [19]. Besides, the inhibition in assay [20] is 104% (active); in assay [21], 102% (active); in assay [22], -3.91%; in assay [23] it was 1.29%; in assay [24], 17.2%; in [2], -24.2%. Further, the inhibition in assay [3] is 1.42%. Also, the activation in assay [1] is 6.8%.

In the case of `NC(=O)c1ccccc1NC(=O)c1ccccc1F`, in assay [1], the activation is 1.09%. Further, the inhibition in assay [2] is -4.33%; in assay [3], -4.54%.

For `Cc1ccc(C(=O)N/C(=C/c2cccs2)C(=O)N2CCCCC2)cc1`, in [1], the activation is -0.16%. For the same compound, the inhibition is 0.87% in assay [2] and 0.33% in assay [3].

As to `Oc1ccc(N=Cc2sc3ccccc3c2Cl)cc1`, the inhibition was 12.2% in assay [4]; 3% in assay [8]; 50.3% (active) in assay [25]; 13.2% in assay [22]; 7.56% in assay [23]; -6.63% in assay [24]. Besides, the values for the inhibition in assay [2] and in [3] were -37.1% and 55.2% (active), respectively. The activation in [1] is 10.4% (active).

With `COc1c(O)cc2oc(-c3ccc(O)c(O)c3)cc(=O)c2c1O`, the activation in [1] is 16.2% (active). The inhibition in assay [2] is -81.9%; in assay [3], 89.6% (active).

For `COCCn1nnnc1C(c1cc2ccc(OC)cc2[nH]c1=O)N1CCc2ccccc2C1` (centres undefined), the activation in [1] is 0.07%. Moreover, the inhibition in assay [2] is -0.28%; in assay [3] it was 0.92%.

For the compound `CCc1cc2cc(OC)ccc2nc1SCC(=O)Nc1cc(OC)c(OC)cc1C(=O)O`, the activation in [1] is -3.01%. Moreover, the results for the inhibition in [2] and in assay [3] were 15.3% and 5.77%, respectively.

With `Cc1ccc(C(=O)OC(C)CN2CCOCC2)cc1` (centres undefined), the activation in [1] was 0.25%. The inhibition in assay [2] was -1.23%; in [3], -2.32%.

On to `CN(C)/C=C/C(=O)c1cnc2sccn2c1=O`, for which, in [1], the activation is 0.96%. Also, the results for the inhibition in assay [2] and in assay [3] were -3.51% and 1.19%, respectively.
